High-throughput results (PubChem)
Only some compounds are listed: those with a hit (about 6.7% of all), similar ones and a draw of the others.
SW480 rerep – induces DNA re-replication in SW480 colon adenocarcinoma cells. SW480 DNA re-replication, Hoechst DNA content imaging, 48 h. Potency, µM (doses to about 46.1 µM), without a hit: at the highest dose re-replication activation, hits mostly activators. actives 1.8% (n = 340,000); note: % of control where 0% means no effect; nearly all actives have a fitted effect of over 55% in size
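Readout is total intensity of Hoechst-stained nuclei, excited at 405 nm and collected at 500-530 nm. Compound treatment lasted 48 hr at 37 C in 5% CO2 before staining.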
KB-3-1 cytotox – KB-3-1 parental cell cytotoxicity. KB-3-1 viability, CellTiter-Glo ATP luminescence, 72 h. Potency, µM (highest dose often 46.1 µM), hits mostly cytotoxic. AID 1347075. actives 1.4% (n = 400,000); note: % is set by controls: 0 for no effect and ±100 for the full control effect; nearly all actives have a fitted effect of over 60% in size
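Multi-concentration cytotoxicity screen in KB-3-1 cells grown in DMEM lacking phenol red with 10% FBS. After 72 h at 37 °C with compound, ATP-dependent luminescence was recorded.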
KB-V1 MDR tox – KB-V1 MDR subline cytotoxicity. actives 3.4% (n = 400,000). AID 1347076. Potency, µM (highest dose often 46.1 µM), most hits filed as cytotoxic. KB-V1 MDR cells viability, CellTiter-Glo, 72 h; note: % is set by controls: 0 for no effect and ±100 for the full control effect; nearly all actives have a fitted effect of over 60% in size
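Drug-selected KB-V1 cells, grown in DMEM lacking phenol red with 10% FBS, receive compound titrations; after three days at 37 degrees C, surviving cell ATP is quantified by CellTiter-Glo luminescence and responses normalized and curve-fitted.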
MCF10A rerep – induces DNA re-replication in MCF 10a normal breast cells; MCF 10A DNA re-replication, Hoechst nuclear intensity, 48 h; AID 624296; Potency, µM (highest dose often 46.1 µM), without a hit: at the highest dose activity, positive = re-replication, most hits filed as activators; actives 2.9% (n = 350,000); note: % of control where 0% means no effect; nearly all actives have a fitted effect of over 50% in size
PINK1 expr mod – modulators of PINK1 expression | PINK1 immunofluorescence, high-content cytometry, 24 h | Potency, µM (highest dose often 76.6 µM), inactives show top-dose activation (PINK1 increase), actives largely listed as activators | actives 0.2% (n = 410,000); active = well fitted activation curve with a large enough effect; inconclusive = small, poorly fitted or top-dose-only effect; cell line not stated here; note: % of control where 0% means no effect; nearly all actives have a fitted effect of over 65% in size
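Compound titrations (5 concentrations, 24 h) on a stable cell line; DMSO and CCCP controls. Endpoint: fixed-cell PINK1 immunofluorescence with mitochondrial, cell and nuclear markers, scanned by microplate cytometer.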
* = called active by the depositor; i = inactive; ? = inconclusive; · = not tested or not shown; ! = repeats disagree; [ ] = remark or other dose. Unless noted, calls come from the whole dose curve; as a rule, active = well fitted curve in the direction sought with a large enough effect; inconclusive = small, poorly fitted or top-dose-only effect, or another doubt; inactive = no such curve, though single readings can be large; an effect the other way counts as inactive or inconclusive. Potency is the fitted concentration of half-maximal effect.

SMILES | SW480 rerep | KB-3-1 cytotox | KB-V1 MDR tox | MCF10A rerep | PINK1 expr mod
O=C1OCCN1C(=O)[C@H]1[C@H](c2ccc(F)cc2)C(c2cccc(Cl)c2)=NN1c1ccccc1 | 18µM* | i | i | 0.58µM* | -1%
COc1ccc(-n2c(=O)c3sc4ccccc4c3n(CC(=O)NC3CCCCC3)c2=O)cc1 | · | i | i | · | 3%
Cc1ccc(C)c(S(=O)(=O)N(C)C2CCS(=O)(=O)C2)c1 (configuration not stated) | -41% | i | i | ? | -2%
COC(=O)/C=C/C(=O)Nc1cccc(C(F)(F)F)c1 | ? | i | i | 23µM* | ?
CCc1c(C)sc(NC(=O)c2cc(-c3ccc(OC)c(OC)c3)on2)c1C#N | 2% | i | i | 5.2µM* | 1%
COc1ccc(N/N=C(\C=N\O)C(=O)c2ccc(OC)cc2)cc1 | ? | ? | i | 6.5µM* | 0%
COc1ccc(C(=O)N(CCc2ccccc2)Cc2ccccc2)c(OC)n1 | 11% | ? | 8.2µM* | ? | 6%
N#Cc1nc(-c2ccc(Cl)cc2)oc1NCc1ccco1 | -5% | i | i | 15µM* | 0%
CSc1nc(C)c2c(n1)N(c1ccc(F)cc1)CC2 | -6% | i | i | 13% | 5%
O=C(NCCc1ccccn1)C1CC12CCN(C(=O)c1c(F)cccc1Cl)CC2 (configuration not stated) | · | · | · | · | 1%
COc1ccc(S(=O)(=O)C(C#N)c2nc3ccccc3nc2N2CCCC(C)C2)cc1 (configuration not stated) | 2% | i | i | 12µM* | -1%
COc1ccc(-c2cnn3c4c(c(C)nc23)CCN4C(C)C)cc1OC | ? | i | 2.1µM* | ? | 23%[38.3 µM]
COc1ccc(C)cc1NC(=O)c1nnn(Cc2cccc(C(F)(F)F)c2)c1N | 11% | ? | i | 2.1µM* | 30%
COc1cccc(-c2cnc3c(NC=O)cc(-c4ccc(S(C)(=O)=O)cc4)cn23)c1 | · | i | ? | · | 1%
O=C(CCN1CCN(Cc2ccccc2)CC1)Nc1ccc(OCc2ccccc2)cc1 | 19% | ? | 2.6µM* | ? | 0%
Cc1ccccc1-n1nnnc1SC(C)C(=O)NC1CCCc2ccccc21 (configuration not stated) | ? | i | 3.7µM* | -3% | -2%
O=Cc1ccc(N2CCCC2)c([N+](=O)[O-])c1 | -6% | i | i | 1% | 3%
CCCCCCSc1cc(-c2nc3cc(C)ccn3c2NC2CCCCC2)ccc1OC | -2% | ? | i | ? | ?
Cc1[nH][nH]c(=O)c1C(c1c(C)[nH][nH]c1=O)c1cn(Cc2cccc3ccccc23)c2ccccc12 | ? | ? | 21µM* | ? | 8%
CCOC(=O)c1c(C)[nH]c(C(=O)OCC(=O)NCc2ccc(OC)c(OC)c2)c1C | 19% | ? | 21µM* | 23% | 2%
Cc1ccc2c(c1)N(CC(=O)NCCCN1CC(C)CC(C)C1)C(=O)c1cccnc1O2 (configuration not stated) | 2% | i | i | 5% | 0%
CCCn1c(CCC(=O)Nc2cc(C(=O)OC)cc(C(=O)OC)c2)nc2cccnc21 | · | i | i | · | 1%
CCOc1ccccc1NC(=O)c1cnc(N2CCOCC2)c2ccccc12 | · | i | i | · | 1%
CCc1c(C)sc(NC(=O)c2cc(-c3cc(OC)ccc3OC)on2)c1C#N | -1% | i | ? | 2.6µM* | 9%[38.3 µM]
Cn1c(=O)n(-c2ccc3c(c2)OCO3)c2nc(-c3ccccc3)nc(C(N)=O)c21 | · | i | i | · | 1%
SMILES | SW480 rerep | KB-3-1 cytotox | KB-V1 MDR tox | MCF10A rerep | PINK1 expr mod
Cc1ccc(C(=C2C3C=CC2C2C(=O)NC(=O)C32)c2ccc(C)cc2)cc1 (configuration not stated) | 26% | ? | 15µM* | ? | ?
COCCNC(=O)c1cc2c(c(-c3cccc(C#CC(C)(C)O)c3)n1)[C@@H](CCO)N(S(=O)C(C)(C)C)C2 (some centres not stated) | · | i | i | · | 1%
CCN1C[C@@H]2[C@@H]3C(=O)N(Cc4ccccc4)C(=O)[C@@H]3[C@](Cc3ccccc3)(C1=O)N2C(=O)c1ccc(Cl)cc1 | -5% | i | ? | -1% | 1%
CN(C)S(=O)(=O)c1cccc(NC(=O)CSc2nnnn2-c2ccccc2)c1 | -37% | i | 10µM* | 6% | 1%
Cc1c(C(=O)NCc2ccccn2)oc2ccccc12 | -1% | i | i | -8% | ?
CC1CCN(Cc2c(C(=O)N/N=C/c3ccccc3O)nnn2-c2nonc2N)CC1 | 6% | 5.2µM* | ? | -8% | 0%
CCN(CC)CCN1C(=O)c2ccccc2NC1c1ccc(OC)c(COc2ccc(NC(C)=O)cc2)c1 (configuration not stated) | · | i | ? | · | 0%
O=C(C(Sc1ccccc1)c1ccccc1)N1CCN(c2ccccc2)CC1 (configuration not stated) | ? | i | ? | 9% | -2%
Cc1ccc(Cn2cnc3ccccc32)cc1C | 1% | 8.2µM* | 21µM* | 18% | 4%
COc1ccccc1CNc1ncncc1-c1ccccc1Cl | · | · | · | · | 2%
CCCC(=O)Nc1nc2ccc(OC)cc2s1 | -3% | i | i | 9% | 1%
O=C(CCN1C(=O)c2ccccc2C1=O)N1CCN(Cc2ccc(Cl)cc2Cl)CC1 | 5% | i | 15µM* | 16% | ?
O=C(CCNS(=O)(=O)c1ccc(OC(F)(F)F)cc1)N1CCCC1 | -2% | i | i | 0% | 0%
CC1(C(=O)NCc2ccccc2)Cc2c(-c3ccc(C(N)=O)cc3)ccnc2O1 (configuration not stated) | · | 8.2µM* | i | · | 4%
Clc1ccccc1-c1nnc2sc(-c3ccc4c(c3)OCO4)nn12 | 6.5µM* | 21µM* | 8.2µM* | ? | 0%[38.3 µM]
O=C(Cc1ccccc1F)Nc1nc(-c2ccc(F)c(F)c2)cs1 | ? | ? | ? | 16µM* | 5%
Cc1cccc(N(CC(=O)NCc2ccc(F)cc2)C(=O)c2ccco2)c1 | ? | i | i | 4% | -1%
C(=N\NC1=Nc2cccc3cccc1c23)/c1cccnc1 | 0% | i | 16µM* | ? | 0%
Cc1cc(OCC(=O)N2CCC(O)CC2)c2c(C)cc(=O)oc2c1 | 0% | i | i | 3% | -1%
N#C/C(=C(/O)c1ccc(F)cc1)c1nc2ccccc2s1 | -1% | 8.2µM* | ? | ? | 16µM*
COc1cc([N+](=O)[O-])cc(/C=N/NC(=O)c2cccnc2)c1O | ? | ? | i | 6.5µM* | 0%
Cc1sc2ncnc(N3CCC(C(=O)N(C)CC(=O)Nc4ccc(Cl)c(C(F)(F)F)c4)CC3)c2c1C | -423% | 21µM* | i | ? | 7%
Cc1cccc(N2CCN(C(=O)CCNC(=O)Cn3ccc4ccccc4c3=O)CC2)c1C | 2% | i | 21µM* | 1% | -2%
COc1cccc(Cn2c(=O)cnc3cnc(Oc4cccc(Cl)c4)nc32)c1 | · | · | · | · | 5%
